m5-HT2A agonist – activates the mouse 5-HT2A serotonin receptor; activation, % at 7.6 µM; P35363; CHO-K1 mHTR2A beta-arrestin complementation, luminescence; percent of 30 µM serotonin response; 0.66% of 360,000 active; AID 624169;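 active = activation above a run cutoff, the mean activation of all tested compounds plus 3 SD, cut at about 14% in these data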;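 note: 0% = plate median of compound wells and 100% = 30 µM serotonin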
HDAC3 inhib – human HDAC3 inhibition. recombinant HDAC3, fluorogenic peptide/trypsin coupled, fluorescence. 0.15% of 320,000 active. O15379. inhibition, % at 8.3 µM; in the data active = inhibition above about 26%, passing the limit was not always enough
Fh CTSL1 inh – blocks F. hepatica cathepsin L1 in PFM18AAP counter-screen; recombinant F. hepatica cathepsin L1, Z-Leu-Arg-MCA fluorescence; 0.49% of 300,000 active; inhibition, % at 5.96 µM;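 active = inhibition above the mean of all tested compounds plus 3 SD, set per screening campaign, cut at about 17% in these data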;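 note: 0% = plate median of test compound wells and 100% = 1 µM Z-Phe-Ala-diazomethylketone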
LANA-H2A inh – blocks KSHV LANA binding to histone H2A/H2B | Q9QR71 | cell-free LANA-H2A/H2B peptide, fluorescence polarization | inhibition, % (no concentration beside the values) | 0.6% of 320,000 active | AID 2629; in the data active = inhibition mostly above about 10%, no sharp cut-off; inactive = mostly below about 6.7%
OPRM1 ag – counter-screen for mouse HTR2A agonists: human mu opioid receptor agonists; U2OS OPRM1 beta-arrestin PathHunter, luminescence; DMSO 0%, DAMGO 9.3 µM 100%; shares compounds with m5-HT2A agonist; activation, % at 9.3 µM; 5.3% of 2,300 active;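 active = mean activation above the mean of DMSO-only wells plus 3 SD, cut at about 0.5% in these data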
Target sequence (P35372 whole entry, looked up): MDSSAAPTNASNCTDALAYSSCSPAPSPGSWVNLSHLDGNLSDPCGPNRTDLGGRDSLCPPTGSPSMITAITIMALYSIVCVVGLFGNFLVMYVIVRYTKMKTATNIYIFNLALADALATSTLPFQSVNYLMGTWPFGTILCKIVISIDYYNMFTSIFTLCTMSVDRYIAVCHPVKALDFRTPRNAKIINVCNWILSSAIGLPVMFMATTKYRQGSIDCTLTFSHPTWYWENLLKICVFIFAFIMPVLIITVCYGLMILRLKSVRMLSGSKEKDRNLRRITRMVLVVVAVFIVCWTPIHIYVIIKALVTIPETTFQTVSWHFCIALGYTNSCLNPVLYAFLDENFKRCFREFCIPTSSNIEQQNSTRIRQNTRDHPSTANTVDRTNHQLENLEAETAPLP
HTR2A ag conf – confirmation of mouse HTR2A serotonin receptor agonists | CHO-K1 PathHunter beta-arrestin recruitment, luminescence; DMSO 0%, 30 µM serotonin 100% | 19% of 2,300 active | activation, % at 7.6 µM | shares compounds with m5-HT2A agonist;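 active = mean activation across triplicates above the hit threshold derived in the original primary screen, cut at about 15% in these data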
* marks the source's active call; other numbers are inactive results; . = no result given. An excerpt weighted towards active compounds, which were near 1.7% of everything screened.

SMILES	m5-HT2A agonist	HDAC3 inhib	Fh CTSL1 inh	LANA-H2A inh	OPRM1 ag	HTR2A ag conf
CC(C)(C)OC(=O)N1CCCC(C(=O)Nc2cccc(C(=O)NCCCCc3ccccc3)c2)C1 (configuration not stated)	1	.	.	.	.	.
CC1CN(C(=O)COC(=O)/C=C/c2ccc(C(F)(F)F)cc2)CC(C)O1 (configuration not stated)	3	-1	.	-1	.	.
Nc1nc(SCC(=O)N2N=C3/C(=C/c4ccco4)CCCC3C2c2ccco2)n[nH]1 (configuration not stated)	-2	9	2	-6	.	.
COc1ccc(-n2nc(C(=O)NCC(=O)N3CCC(C)CC3)c3ccccc3c2=O)cc1	15*	0	9	-4	0	-1
Cc1ccccc1-n1c(=O)cc(N2CCN(C(=O)c3ccco3)CC2)[nH]c1=O	24*	-3	-2	11	-1	-2
O=c1cc(C(F)(F)F)nc(SCc2cccc3ccccc23)[nH]1	18*	6	-1	-12	-1	5
NS(=O)(=O)c1ccc(CNC(=O)CSc2nc3ccc(Cl)cc3[nH]2)cc1	0	-5	-3	2	.	.
C[C@H](CO)N1C[C@H](C)[C@H](CN(C)Cc2ccc(Oc3ccccc3)cc2)Oc2cc(Br)ccc2S1(=O)=O	2	.	.	.	.	.
CCN(C(=O)COC(=O)CCCc1c[nH]c2ccccc12)c1c(N)n(Cc2ccccc2)c(=O)[nH]c1=O	-15	.	.	.	.	.
CSCCC(NC(=O)C1CCC(C)CC1)C(=O)O (configuration not stated)	4	-1	1	-5	.	.
O=C(O)c1ccccc1Nc1cccc(C(F)(F)F)c1	-1	.	.	-19	.	.
COc1ccc(C(=O)COC(=O)c2nn(C)cc2Cl)cc1	1	-2	-2	-5	.	.
COC(=O)C(C)n1nnc2sc(-c3ccccc3)cc2c1=O (configuration not stated)	16*	-11	0	-1	0	0
O=C(NCCc1ccc(Cl)cc1)c1cnc2n(c1=O)CCS2	-6	6	-4	2	.	.
O=C1CC2(CCN(C(=O)c3cccc(F)c3)CC2)Oc2ccccc21	-1	0	1	0	.	.
CCN(CC(=O)Nc1ccc(NC(C)=O)cc1)C(=O)c1ccc(C(=O)c2ccccc2)cc1	6	-8	.	-1	.	.
CSc1ccc(N2CCN(CCCNC(=O)Nc3ccccc3F)CC2)cc1	17*	8	-1	2	0	39*
OCC[C@H]1C[C@@H](O)[C@H](O)[C@@]2(Cc3ccccc3CO2)O1	15*	4	-3	0	-1	0
O=C(COC(=O)c1ccco1)Nc1ccc(N2CCOCC2)cc1	17*	.	.	.	0	-3
COc1ccc(C2CC(c3ccc4ccccc4c3)=NN2C(=O)COC(=O)C2CCC(=O)N2)cc1 (configuration not stated)	15*	2	2	0	0	-1
Cc1ccc(N2CCN(C(=O)C(=O)c3ccc(F)c(F)c3)CC2)cc1	6	.	.	.	.	.
Cc1[nH]n(-c2ccccc2)c(=O)c1N=Nc1ccc2c(c1)OCO2	-3	0	-1	2	.	.
Cc1cccc(-c2nc(CNC(=O)c3ccco3)cs2)c1	1	-2	-2	4	.	.
Cc1ccccc1C(=O)c1cccn1CC(=O)NCc1ccccc1Cl	26*	-2	2	-4	0	5
CCCn1nc(C(=O)Nc2ccc3nc(N4CCOCC4)sc3c2)ccc1=O	21*	.	.	.	0	0
SMILES	m5-HT2A agonist	HDAC3 inhib	Fh CTSL1 inh	LANA-H2A inh	OPRM1 ag	HTR2A ag conf
Cc1c(C(=O)NCc2ccc3c(c2)OCCO3)sc(=O)n1Cc1ccc(S(=O)(=O)N(C)C)cc1	5	.	.	.	.	.
COc1ccc(CCn2c3c(c(=O)[nH]c2=O)C(NC(=O)c2cccs2)(C(F)(F)F)C(=O)N3)cc1OC (configuration not stated)	15*	5	1	5	-1	-2
CCC(=O)Nc1ccc(NC(=O)CSc2nnc(-c3ccco3)n2CC)cc1	1	7	2	4	.	.
COc1ccccc1NC(=S)NCc1ccc2c(c1)cc(C)n2C	-1	-2	0	1	.	.
O=C(Cc1cccs1)NNC(=S)NCc1ccco1	15*	1	0	3	-1	-3
CC1(C)CC(=O)C(C(=O)c2ccccc2)C(=O)C1	19*	-8	-1	5	0	-1
CCOc1ccc(-n2c(Cc3cc(=O)[nH]c(=O)[nH]3)nnc2SC(C)C(=O)OC)cc1 (configuration not stated)	3	6	1	-2	.	.
COc1cc2c(cc1OC)CN(C(=O)C(C)(C)C)CC2	17*	-3	-1	-2	-1	-4
C/C(=C\C(=O)c1ncc(C(F)(F)F)cc1Cl)N(C)C	21*	1	-2	-8	-1	-6
COc1ccc(C(=O)N2CCOC2CNC(=O)C(=O)NCc2ccccn2)cc1 (configuration not stated)	7	.	.	.	.	.
O=[N+]([O-])c1ccc(OCC(O)CN2CCN(c3ccccc3F)CC2)cc1 (configuration not stated)	20*	1	1	6	-1	46*
COCC(=O)Nc1c(C(=O)Nc2ccccc2OC)oc2ccccc12	15*	-1	-1	2	0	-6
COc1ccc(CCNc2ccc(S(N)(=O)=O)cn2)cc1	16*	0	0	-10	0	-5
CCN1CCN(Cc2nnc(-c3ccc(C)cc3)o2)CC1	17*	-5	-4	-1	-1	-4
CCC(C)(C)c1ccc(OCCCC[n+]2cccc(C)c2C)c(C(C)(C)CC)c1	-3	19	1	-1	.	.
O=C1C(Cl)=C(N2CCCCCC2)C(=O)N1c1ccc(Cl)cc1	1	6	11	2	.	.
CCOc1ccc(NC(=O)CSc2nc3ccccc3nc2N2CC(C)OC(C)C2)cc1 (configuration not stated)	2	-10	-1	-3	.	.
Oc1oc(-c2ccco2)nc1C=Nc1ccccc1	6	-3	3	0	.	.
CCOc1ccccc1CN1CCCC(CNC(=O)Cc2ccc(OC)cc2)C1 (configuration not stated)	-5	3	-4	8	.	.
O=C(c1ccc(OCc2cn3ccccc3n2)cc1)N1CCN(S(=O)(=O)c2ccccc2F)CC1	20*	.	.	.	0	-2
Cc1cc(C)cc(Cn2cc(CN3CC(N4CCN(Cc5ccccc5F)CC4)CS3(=O)=O)nn2)c1 (configuration not stated)	15*	.	.	.	0	5
CCCCNS(=O)(=O)c1ccc(NS(=O)(=O)c2c(C)cc(C)cc2C)cc1	18*	5	2	1	0	13

High-throughput results: PubChem, several laboratories
